tested on: VDR:RXRa (NR concentration 270 nM, RXRa partner concentration 90 nM); experiment: PBM binding z-score (relative to random genomic background probes); higher = stronger binding; sequences stand for … in GC…GCGATTGACAGCGTAGAATGAAGG
Procedure: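 Protein-binding microarray (Agilent 4x180K custom design, double-stranded 60-nt probes: 5' GC cap, 34-nt variable region, 24-nt constant primer region; full probe sequence given). Purified or IVT nuclear receptor:RXRα heterodimers (3:1 NR:RXRα, mostly 270:90 nM) or homodimers were incubated for 1 h in PBS with 2% milk and no ligand, then detected with Alexa488 antibodies. Fluorescence from o1-orientation probes (~5 replicates averaged) was converted to z-scores against 500 random hg19 background probes. Variable regions are seed direct-repeat (DR0–DR5) sites, all their single-nucleotide variants and half-site ablations.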

Row | Sequence | PBM binding z-score
1 | TAGCCTCGGTCATGGGCCAGTATACCACGCGAAC | -0.162
2 | ATATGTCGGTTAAGGGTCATTCAGGTTGGTTCGC | 5.48
3 | CCGACTGTGGCAAAGGTTACCATACTCAGTACGA | 1.03
4 | CCGACTGGGGCAGAAAGGTTACCAGACCATCCGG | 0.696
5 | GTACGAAGGTGAATAGGTCGTTGATGAGTAGGCG | 0.73
6 | CCTAGCAGGCGAATCTGGGTCACTCAAGGCTTGA | -0.0504
7 | GCAGCCAGGTGAAACGCAGGTAACTCAGGGTGGC | -0.929
8 | TCGAGTCGGTTAGGGGCATTCAGAATGGCGTCGA | 0.541
9 | AGTCAAAGTTCACTTGGTAACGTAAGATTCAGCT | 4.07
10 | CTGGAAAGGTCGTGCTCAGGTGAGTATACCAAAC | 3.1
11 | TCGAGTAGGTTAGTCGGGGCATTCATCCAACATA | 2.37
12 | ATCTCTAGGTAAGACTGAGTTCAGTGAAGAACGC | 2.75
13 | CCTACTGGGCCACGAAAGGTCATTGATTCAGTGA | 4.21
14 | CGAACTAGGTCATTGACAGGACAGTGTATAGTAA | 2.05
15 | CAAACTAGGACACGAAAGGTCAAAGTCGAATGAC | 4.78
16 | CAAACTAGGTCACCGGAAGGTCAAAGGCCGCATG | 5.88
17 | AGTCAAGGTTCACTAGGTAACGTAAGATTCAGCT | 3.27
18 | CCTAGCAGGCCAATCTGCGTCACTCAAGGCTTGA | -0.714
19 | ATATGTAGGGTACATCCGGGTCATTCAGGCTATG | 5.09
20 | CGTCCAAGTTCAAGGTAACGTAACAGAAAGCAGC | 2.45

Row | Sequence | PBM binding z-score
21 | TCCTATAGGTAATACAGGTGAAAGTCGGCATCTA | 0.718
22 | ACAGACAGGGGATGAAGGTAACTCAGGCTATCAT | 0.0836
23 | ACAGACAGGTGATGCAGGTAACTCAGGCTATCAT | -0.283
24 | CCTACCAGGCCAATCTGGGTCACTCAAGGCTTGA | 0.999
25 | CAGCCTAGGTCAGGGCCAGTATGGGAGGAACGTT | -0.0336
26 | TCTCGGACGACACGAAGGTCAGAGCTTTCCAGAG | 1.2
27 | TAGCCTAGGTCATTGGGCCTGTATAGTACGCATC | 2.38
28 | CCACGGAGGACAACAGGAGGTCAGAGCTGCCAGA | 2.13
29 | ATATGTAGGTTTAGGGTCATTCAGGTTGGTTCGC | 5.54
30 | CAAACTAGGTCGCAGAGGTCAAAGTCCGTGCGTA | 7.14
31 | ACTATTAGTAGACTTAGGGCAACCGATACGACGC | -0.00967
32 | CATACATGGTCAGCTAGGCCAGAGTAGGGACGGC | -0.459
33 | TAGTCTAGGTCAGATCGGGCCAGTATACGCTATA | 0.995
34 | TCGTGTAGATCAATAGAGGTTAAGAAAGTGCGCT | 1.83
35 | TCATATAGGTAAGGGTGAAAGTCGAACGATATGA | 0.991
36 | ACTAGCAAGCCAAGTTTGGGTCACTCAAACAAAG | 0.188
37 | TCTAGGTGGTCACGGAGGTCACACACGACGGGTA | 6.02
38 | AGTCAAAGTTCAGGACGAGGTAACGTCAAGCACG | 3.07
39 | CGTCCAAGGTCAATGGTAGGTCAGTGAAAGCATT | 4.89
40 | GCGACTGGGGAATCAGCAGGTTACCATAACTTAA | -0.497
